Experimental data reported in PubChem BioAssay (NCI).
This is part of a sample that, as a whole, favours compounds with a hit. Of some 79,000 tested, about 15% had one in any assay. A number with no mark means an inactive call. The source made the active and inactive calls. No stated cut-off is given here; in the data, active means growth inhibition above about 70%; inactive means the rest.

Columns and labels:
[1] = NCI Yeast Anticancer Drug Screen. Data for the rad50 strain (AID 155);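 further: 0% = growth of vehicle-only cultures of the same strain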; settings: S. cerevisiae rad50 strain growth inhibition; at 50.0 µM; active compounds read high
In short: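 Cells are treated with compound, grown, and their growth is then scored against vehicle-only cultures of the same repair-deficient yeast strain.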

[2] = NCI Yeast Anticancer Drug Screen. Data for the mec2-1 strain (AID 157); settings: S. cerevisiae mec2-1 strain, at 50.0 µM, active compounds read high
In short: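 Vehicle-treated cultures served as reference for growth inhibition of compound-exposed mec2-1 yeast.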

[3] = NCI Yeast Anticancer Drug Screen. Data for the sgs1 mgt1 strain (AID 161);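 further: 0% = growth of cultures given vehicle only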; settings: S. cerevisiae sgs1 mgt1 strain, at 50.0 µM, active compounds read high
In short: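 Genetically altered yeast, compound exposure, growth inhibition relative to vehicle.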

[4] = NCI Yeast Anticancer Drug Screen. Data for the cln2 rad14 strain (AID 165);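 further: 0% = growth equal to vehicle treated cultures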; settings: S. cerevisiae cln2 rad14 strain, at 50.0 µM, active compounds read high
In short: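 Each compound was tested on cln2 rad14 yeast. Inhibition of growth was calculated against vehicle-exposed controls.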

[5] = NCI Yeast Anticancer Drug Screen. Data for the bub3 strain (AID 167); settings: S. cerevisiae bub3 mutant strain, at 50.0 µM, active compounds read high
In short: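 Part of a panel of yeast mutants defective in DNA damage repair or cell cycle regulation. Each strain is grown with compound, and inhibition is calculated relative to solvent-treated cultures.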

[6] = NCI Yeast Anticancer Drug Screen. Data for the mlh1 rad18 strain (AID 175); settings: S. cerevisiae mlh1 rad18 strain growth inhibition; at 50.0 µM; active compounds read high
In short: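 Vehicle-treated cultures served as the reference for growth inhibition in a yeast strain carrying DNA damage repair alterations exposed to each compound.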

Row | Structure (SMILES) | growth inhibition [1] | growth inhibition [2] | growth inhibition [3] | growth inhibition [4] | growth inhibition [5] | growth inhibition [6]
1 | O=C1NC(N2CCCCC2)=N/C1=C\c1ccccc1O | 5% | -25.3% | -2.85% | 15.1% | 5.5% | 89.7% (active)
2 | O=C1OCC2=C1C(c1ccc3c(c1)OCO3)c1cc3c(cc1O2)OCO3 (stereo unspecified) | -6.8% | -10.9% | -39.2% | 5.4% | -8.6% | -16.6%
3 | O=C1NNC2NC(=O)C3(NN2C1=O)c1ccccc1-c1ccccc13 (stereo unspecified) | -18% | -21.5% | 0.45% | -5.8% | -11.7% | -15.4%
4 | COc1ccc2nccc(C)c2c1 | -13% | 16.9% | -0.9% | -0.9% | 1.5% | -0.25%
5 | O=C(O)C12CCC(CC1=O)C2 (stereo unspecified) | 5.8% | 4.4% | 11.3% | 13.7% | -2% | 14.1%
6 | N/N=C(/CC(O)(C(F)(F)F)C(F)(F)F)c1ccccc1 | -10.8% | -24.9% | -13.9% | -3.7% | 3% | 2.65%
7 | C1=C(c2ccccc2)c2ccccc2CC1 | -10.3% | -7.25% | -0.35% | -3.45% | 2.2% | 3%
8 | CCOCC(=O)O | -15.1% | -1.25% | 9.15% | -32.2% | 39.2% | -1.25%
9 | Cn1c(=O)c2[nH]c([N+](=O)[O-])nc2n(C)c1=O | 23.4% | -10% | -0.3% | 13.6% | -20.1% | 25.8%
10 | CC(=O)OCC1OC(n2c(O)c(/C=C3\C=Nc4ccccc43)sc2=S)C(OC(C)=O)C(OC(C)=O)C1OC(C)=O (stereo unspecified) | 20.4% | -11.7% | -15.4% | 18.9% | -3.5% | 4.9%
11 | Cn1c(=O)c2c(nc(NCCNc3nc4c(c(=O)n(C)c(=O)n4C)n3C)n2C)n(C)c1=O | 1.85% | -3.35% | -46.2% | -25.1% | -20.8% | -31.7%
12 | Fc1ccc(CSc2cnnc(SCc3ccc(F)cc3)c2SCc2ccc(F)cc2)cc1 | -23.2% | 2.75% | -20.2% | -21.9% | -13.9% | -34.7%
13 | CC(=N\[O-])/C(C)=N/O.CC(=N\[O-])/C(C)=N/O.CCCc1ccncc1.[Cl-].[Cl-].[Rh+3] | -9.2% | -34% | -29.4% | 13.7% | -44.6% | 3.9%
14 | CC(C)CN(CC(C)C)C(=S)[S-].CC(C)CN(CC(C)C)C(=S)[S-].[Zn] | 54.5% | 12.7% | 55% | 21.4% | 4.65% | 32.4%
15 | c1ccc(CCc2nc3ccccc3[nH]2)cc1 | -1.9% | 11.1% | 1.5% | -33.6% | -37.1% | -10.9%
16 | O=C(NCc1ccccc1)C1C2C=CC(C2)C1C(=O)NCc1ccccc1 (stereo unspecified) | -6.65% | -10.8% | 30.4% | -6.3% | 18.1% | 5.85%
17 | CCOC(=O)c1cnc2n(c1=O)[C@H]1CCCC[C@@H]1N2 | 59% | 5.55% | -9.05% | 9.75% | 8.7% | 5.65%
18 | CCOC(=O)C(NC(=O)c1ccccc1)(N1CCOCC1)C(F)(F)F (stereo unspecified) | 25.3% | -20.1% | 8.05% | 15.8% | -3.45% | -44.9%
19 | Cc1cc2c(=O)cc(-c3ccccc3)oc2c(C(=O)O)c1C | -12.7% | -8.55% | 14.8% | -19.7% | -4.65% | -10.4%
20 | O=[N+]([O-])c1ccc(N/N=C2\C=C(c3ccccc3)C(c3ccccc3)C2)c([N+](=O)[O-])c1 (stereo unspecified) | -36.3% | 8.95% | -9.25% | 23.1% | 96.8% (active) | -14.2%
21 | CC(C)(S)CNCCSC(=O)c1ccccc1 | 2.8% | -0.2% | 23.1% | -16.1% | 63.5% | 30.1%

Row | Structure (SMILES) | growth inhibition [1] | growth inhibition [2] | growth inhibition [3] | growth inhibition [4] | growth inhibition [5] | growth inhibition [6]
22 | N#CCCc1c(O)ccc2ccccc12 | 38.6% | 0.6% | 10.1% | -59.9% | 10.5% | 11.6%
23 | Cc1ccccc1NC(=O)CSc1nnc(-c2ccc(N=Cc3ccc(Cl)cc3)cc2)o1 | -13.6% | -30.9% | 1.9% | -4.75% | -30% | -17.8%
24 | CCOC(=O)C(C(=O)OCC)n1c(=O)c2c(ncn2C)n(C)c1=O | 13.2% | -0.55% | -16.8% | 16.1% | 13% | 10.3%
25 | CC(C)(C)S(=O)(=O)C[N+]1(C)CCOCC1 | 37.1% | 11.6% | -1.6% | -2% | -3.25% | 5.35%
26 | Cc1cc(Br)ccc1C1=C(O)C(=O)NC1=O | 5.55% | -10.4% | 10.7% | -32.3% | -1.7% | -5.4%
27 | Cc1ccc(C(=N)c2ccccc2Cc2ccccc2)cc1C | -11.7% | -2.45% | -15.1% | -12.2% | 7.9% | -27.9%
28 | CCOC(=O)c1cn(C)c2c1C(O)=C(C(=O)OC)CC(=O)N2 | 4.5% | 1.1% | -14.2% | 7.2% | -12.6% | -26.8%
29 | c1ccc(-c2nnnn2-c2ccccc2)cc1 | -0.5% | -2.8% | 7.9% | -7.5% | 5.4% | 17.7%
30 | C=C1N(C)c2ccccc2C1(C)C | 22.7% | 10.2% | -12.2% | 29.4% | 6.2% | 17.3%
31 | CC(C)(C)NCC(CN1CCOCC1)C(=O)c1ccccc1 (stereo unspecified) | 48.5% | 70.1% (active) | 57% | 52.6% | 74.2% (active) | 90.2% (active)
32 | CC(NS(=O)(=O)c1ccccc1)C(N)=O (stereo unspecified) | 2.75% | 2.1% | 3.55% | -11.2% | 6.95% | -2.4%
33 | CS(=O)(=O)N/N=C/C1C=CC=CC1 (stereo unspecified) | -6.9% | 0.7% | -6.25% | -24.4% | -12.2% | -26.6%
34 | CCO/C=C1/N=C(Cc2ccccc2)OC1=O | 18.4% | -2.05% | 7.65% | 23.4% | 3.65% | 13%
35 | OCCOCC#CCOCCO | 3.9% | -0.25% | -2.35% | -7.45% | -9.25% | 9.3%
36 | CC(=O)NC1CC2c3ccccc3C1([N+](=O)[O-])c1ccccc12 (stereo unspecified) | 4.1% | 17.6% | 15.6% | 6.45% | -4.6% | -3.9%
37 | O=C1CCSC(=S)N1c1ccc(F)cc1F | 18% | 4.65% | 18.4% | 28.9% | 4.7% | -1.15%
38 | O=C(CCC(=O)Nc1cc(Cl)ccc1Cl)CC(=O)c1ccc(Cl)cc1 | 14.1% | 24.9% | 10.4% | 11% | -1.65% | -6.75%
39 | CC1CC(C)(C)OC(C2CC=CCC2)O1 (stereo unspecified) | -12.7% | -19.6% | -13.8% | -1.95% | 2.35% | 2.7%
40 | CCCCn1cnc2c(N)ncnc21 | -0.05% | -7.75% | -5.45% | -18.1% | 1.45% | -15.5%
41 | O=C(O)c1c(Cl)c(Cl)c(Cl)c(Cl)c1C(=O)Nc1ccccc1F | -3.8% | -19.2% | 14.3% | -118% | 1.5% | 0.6%
